Results reported in PubChem BioAssay AID1851 (National Center for Advancing Translational Sciences (NCATS), 2009).
The campaign covered roughly 16,000 compounds. About 5,800 (36%) were called active. Not shown: some 23% with an inconclusive outcome. The list shows a part of the results. A number with no mark means an inactive call. Calls follow the shape of the dose curve; as a rule, active = well fitted curve in the direction sought with a large enough effect; inconclusive = small, poorly fitted or top-dose-only effect, or effect the other way; inactive = no such curve, though single readings can be large or run the other way.

These compounds were tested against Cytochrome P450 2C19 (Homo sapiens) (UniProt P33261) (assay: Cytochrome panel assay with activity outcomes). Conditions: recombinant CYP, pro-luciferin dealkylation, luminescence, p450-cyp2c19; series mostly up to 57.1 µM; activity, negative = inhibition: at the top concentration.
Cytochrome P450 2C19 (Homo sapiens), sequence (P33261 whole entry, looked up): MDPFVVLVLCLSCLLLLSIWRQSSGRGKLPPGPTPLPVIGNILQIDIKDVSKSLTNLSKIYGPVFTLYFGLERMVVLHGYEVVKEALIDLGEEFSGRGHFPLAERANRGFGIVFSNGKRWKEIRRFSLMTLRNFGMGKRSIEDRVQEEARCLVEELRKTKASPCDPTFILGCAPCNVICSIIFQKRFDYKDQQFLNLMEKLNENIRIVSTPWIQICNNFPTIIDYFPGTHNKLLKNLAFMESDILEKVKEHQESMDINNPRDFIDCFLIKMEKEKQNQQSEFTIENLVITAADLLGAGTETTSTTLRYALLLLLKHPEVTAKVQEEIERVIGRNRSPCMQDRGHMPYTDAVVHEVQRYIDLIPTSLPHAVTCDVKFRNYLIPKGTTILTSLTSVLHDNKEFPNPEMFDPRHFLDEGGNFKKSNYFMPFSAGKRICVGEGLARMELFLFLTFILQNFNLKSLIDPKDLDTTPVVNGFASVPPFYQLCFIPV
% is scaled to controls: 0 for no effect and ±100 for the full control effect.

Row | SMILES | activity, negative = inhibition | AC50
1 | Nc1ncc(-c2ccccc2)n1CC1CCCO1 (stereo unspecified) |  | 5620 nM (active)
2 | CCOC(=O)N/N=C1/C[C@@H](O)[C@@H](O)[C@@H]2[C@@H]3C(=O)N(c4cccc(Oc5ccccc5)c4)C(=O)[C@H]3CC[C@H]12 | 42.4% [at 11.4 µM] | 
3 | COc1ncc2nc(-c3cn(C)c4ccccc34)c(=O)n(-c3ccccc3)c2n1 | 9.08% | 
4 | c1ccc(-c2nc3ccccn3c2NCc2ccc3c(c2)OCO3)cc1 |  | 316 nM (active)
5 | Cc1ccc(-n2nc3ccc(NC(=O)c4ccc5c(c4)OCO5)cc3n2)cc1 | -26.9% | 
6 | CC12CCC(C(=O)Nc3cccc4ccccc34)(C1Br)C2(C)C (stereo unspecified) |  | 8910 nM (active)
7 | COc1ccc(O[C@H]2C=C[C@@H](c3ccccc3)O[C@H]2CO/N=C2/[C@H]3O[C@@H]3[C@@H](O)[C@H]3[C@H]2CCn2c(=O)n(-c4ccccc4)c(=O)n23)cc1 |  | 2510 nM (active)
8 | O=C(NCCCN1CCc2ccccc2C1)C1CCN(S(=O)(=O)N2CCCC2)CC1 | -24.9% | 
9 | CCCN(CCC)S(=O)(=O)c1ccc(C(=O)O)cc1 | 15.8% [at 25.6 µM] | 
10 | CCCCN(C(=S)Nc1ccccc1)C1CCS(=O)(=O)C1 (stereo unspecified) | -28.8% | 
11 | COC(=O)C/C=C\[C@@H](C)[C@@H](/C=N\OC[C@@H]1O[C@H](c2ccccc2)C=C[C@@H]1Oc1ccc(OC)cc1)NS(=O)(=O)c1ccc(C)cc1 |  | 398 nM (active)
12 | O=C(CSc1ncnc2nc[nH]c12)c1ccccc1 | 6.64% [at 11.4 µM] | 
13 | O=c1cnc2cnc(Oc3ccccc3)nc2n1Cc1cccs1 |  | 1260 nM (active)
14 | CC(/C=N/n1c(-c2cccnc2)n[nH]c1=S)=C\c1ccccc1 |  | 2820 nM (active)
15 | O=C1CN=C(Nc2ccc(Cl)cc2)N1c1ccccc1 |  | 11200 nM (active)
16 | CCOC(=O)c1ccccc1OCc1cc(/C=N/n2cnnc2)ccc1OC |  | 794 nM (active)
17 | Cc1cccc(NC(=O)C2(c3ccc([N+](=O)[O-])cc3)CCCC2)c1 |  | 891 nM (active)
18 | Cc1cc(CNC(=O)[C@@H]2C[C@H]2[C@@H](NP(=O)(c2ccccc2)c2ccccc2)c2ccccc2)nn1C | 23.2% | 
19 | C[C@@H](C(=O)Nc1ccc2ccccc2c1)[C@H]1C[C@]1(C)[C@H](NC(=O)Oc1ccc(F)cc1)c1ccccc1 | -37.1% | 
20 | CN(C)Cc1ccccc1-c1nc(NCc2cccs2)c2ccccc2n1 | 21.4% | 

Row | SMILES | activity, negative = inhibition | AC50
21 | O=C(O)c1ccc2c3c1cccc3c(=O)n1c3ccccc3nc21 |  | 3980 nM (active)
22 | O=C(O)/C=C\C=C/c1ccc2c(c1)OCO2 | 23.6% [at 11.4 µM] | 
23 | ON(CCc1ccccn1)Cc1ccccc1 | -32.5% [at 11.4 µM] | 
24 | O=C1c2ccccc2C(Cc2ccncc2)(Cc2ccncc2)c2ccccc21 | -30.9% | 
25 | O=C(c1cc(C(F)(F)F)cc(C(F)(F)F)c1)N1CCC[C@@]2(CCN(c3ncccn3)C2)C1 | 3.94% | 
26 | Cc1ccc(C2=Nc3ccccc3S[C@@H](c3cccc([N+](=O)[O-])c3)C2)cc1 |  | 3980 nM (active)
27 | COc1ccccc1CCn1c(=O)c(-c2ccc(Cl)cc2)nc2cncnc21 |  | 398 nM (active)
28 | CNc1nc(Cl)nc(NC(C)(C)C)n1 |  | 14100 nM (active)
29 | COc1cccc(Cn2c(=O)cnc3cnc(Oc4cccc(Cl)c4)nc32)c1 |  | 25100 nM (active)
30 | CCN1CCCC1Cn1cnc2c([nH]c3ccc(C)cc32)c1=O (stereo unspecified) | -42.8% | 
31 | COc1ccc(NC(=O)N2CCC3(CC2)CCN(C(=O)c2cccc(F)c2)CC3)cc1 | 7.83% | 
32 | c1ccc(C2OCC3(CO2)COC(c2ccccc2)OC3)cc1 (stereo unspecified) |  | 2510 nM (active)
33 | N#CCCn1c(=O)c(-c2ccccc2)nc2cnc(Nc3ccccc3)nc21 | -8.35% | 
34 | COCC(=O)N1CCC2(CC1)CN(C(=O)Nc1ccc(OC)cc1)C2 | 6.33% | 
35 | Fc1ccc(C2CC(c3ccco3)=NN2c2ccccc2)cc1 (stereo unspecified) |  | 2240 nM (active)
36 | COc1ccc2oc(=O)c(NC(=O)C3CCCCC3)cc2c1 | -27.6% | 
37 | Cn1c(N)nc2c(nc(OCc3ccccc3)n2[C@@H]2O[C@H](CO)[C@@H](O)[C@@H]2O)c1=O | -3.29% [at 11.4 µM] | 
38 | COc1ccc(O[C@H]2C=C[C@@H](c3ccccc3)O[C@@H]2CON=C(C)C)cc1 | -28.2% [at 11.4 µM] | 
39 | COc1cc(-c2nnc(COC(=O)c3c4c(nc5ccccc35)CCCC4)o2)cc(OC)c1OC |  | 1780 nM (active)
40 | COC(=O)[C@@H]1CC[C@H](C)[C@@H](c2ccc(C)cc2)N1C(=O)c1ccc(/C=N\O[C@@H]2O[C@H](COC(C)=O)[C@H](OC(C)=O)[C@H](OC(C)=O)[C@H]2OC(C)=O)cc1 | -28.1% [at 11.4 µM] | 

Row | SMILES | activity, negative = inhibition | AC50
41 | COc1ccc(Oc2ncc3nc(C)c(=O)n(-c4ccc(OC)cc4)c3n2)cc1 | -22% | 
42 | COC(=O)Cn1c(=N)n(CCN2CCCCC2)c2ccccc21 | 40.1% | 
43 | O=C(NNC(=S)NCc1ccco1)c1ccc(Cl)s1 |  | 7940 nM (active)
44 | Cc1nc(S(=O)(=O)c2cccc(Cl)c2)nc2c1CCC2 |  | 15800 nM (active)
45 | Cc1cc2c(s1)CCCCC(=O)N2 |  | 22400 nM (active)
46 | CCCS(=O)(=O)N1CCCC(C(=O)N2CCOCC2)C1 (stereo unspecified) | 10.9% | 
47 | Cc1c(CCC(C)C)c(-n2ccnc2C)n2c(nc3ccccc32)c1C#N | 9.23% | 
48 | c1ccc(CNc2ccnc(-c3cccnc3)n2)cc1 |  | 2510 nM (active)
49 | COC(=O)c1[nH]c2cccc(OC)c2c1NC(=O)CN(C)CC1OCCO1 | -23% | 
50 | O=c1cnc2cnc(Oc3cccc(Cl)c3)nc2n1C1CC1 |  | 15800 nM (active)
51 | CCc1cccc2c(C=C(C#N)C#N)cn(CC(=O)N3CCCC3)c12 | 53.7% | 
52 | O=C(O)c1cccnc1C(=O)O | -5.23% | 
53 | CC(=O)NCCNc1nc(-c2ccccc2C)nc2ccccc12 | -22.4% | 
54 | CC1(C)O[C@H]2[C@@H](c3[nH]nc4c(=O)[nH]c(=O)[nH]c34)OC[C@H]2O1 | 9.71% [at 11.4 µM] | 
55 | CC1CCN(c2ccc(/C=N/n3nnnc3N)cc2[N+](=O)[O-])CC1 | -38.1% | 
56 | CN1CCc2cc(Cl)c(O)cc2[C@@H](c2ccccc2)C1 | 24% | 
57 | Cc1ccc(C2CC(C(F)(F)F)n3nc(C(=O)NCCN4CCOCC4)cc3N2)cc1 (stereo unspecified) | -29.1% | 
58 | C#CCCCO/N=C1/C[C@@H](O)[C@@H](O)[C@@H]2[C@@H]3C(=O)N(CC)C(=O)[C@H]3CC[C@@H]12 | -28.6% [at 11.4 µM] | 
59 | Cn1c(=O)c(-c2cc(F)cc(F)c2)nc2cnc(N3CCOCC3)nc21 | -14.8% | 
60 | CCOc1ccc(/C=C/C2=Cc3c(sc(NC(=O)CSc4n[nH]c(N)n4)c3C#N)C(C)(C)C2)cc1 |  | 10000 nM (active)
